# High-throughput results as filed in PubChem.
# TDP1 block – inhibitors of human tyrosyl-DNA phosphodiesterase TDP1 | recombinant TDP1, AlphaScreen DNA substrate cleavage | Potency, µM (top dose mostly 130 µM), for inactives: top-dose activity change, negative = inhibition, hits mostly inhibitors | AID 485290 | 350,000 compounds, 0.28% hits; also: potency is read from the fitted curve at half-maximal effect; nearly all actives have a fitted effect of over 40% in size
# Target sequence (Q9NUW8 whole entry, looked up): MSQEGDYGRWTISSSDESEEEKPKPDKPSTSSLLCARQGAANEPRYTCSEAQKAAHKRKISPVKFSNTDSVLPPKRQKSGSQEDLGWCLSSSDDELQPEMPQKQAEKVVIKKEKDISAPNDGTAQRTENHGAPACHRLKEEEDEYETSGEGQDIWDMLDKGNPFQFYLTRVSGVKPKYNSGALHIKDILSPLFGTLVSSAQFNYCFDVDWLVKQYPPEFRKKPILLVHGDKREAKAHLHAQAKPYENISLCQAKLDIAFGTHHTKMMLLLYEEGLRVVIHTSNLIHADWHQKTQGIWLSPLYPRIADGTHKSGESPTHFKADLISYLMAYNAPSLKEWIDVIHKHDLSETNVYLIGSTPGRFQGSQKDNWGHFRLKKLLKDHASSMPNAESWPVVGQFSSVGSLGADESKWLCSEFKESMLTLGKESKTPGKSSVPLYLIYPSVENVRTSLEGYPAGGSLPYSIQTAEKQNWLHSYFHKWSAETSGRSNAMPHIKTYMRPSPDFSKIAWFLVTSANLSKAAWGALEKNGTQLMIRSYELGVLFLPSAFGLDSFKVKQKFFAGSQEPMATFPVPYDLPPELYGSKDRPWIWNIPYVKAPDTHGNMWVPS
#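 Here, a 5' biotin and 3' phosphotyrosine-FITC DNA oligonucleotide reports Tdp1 activity: intact substrate bridges AlphaScreen beads, while cleavage leaves a 3' phosphate and drops signal. All incubations at room temperature.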
# IL-1B inflam inh – inflammasome signaling inhibition, IL-1 beta readout; THP-1 LPS/ATP IL-1B secretion, AlphaLISA, 16 h; active compounds read low; activity change, % at 57.5 µM; 360,000 compounds, 4.7% hits; AID 743279; in the data active = activity change below about -50%; inconclusive = mostly about -30% to -49%
#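 THP-1 cells pretreated 1 hr with compounds (up to 57.5 uM final), then stimulated with LPS (250 ng/mL final) plus ATP (1.25 mM final); secreted IL-1B measured by AlphaLISA after 16 hr, decreased signal indicating inhibition.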
# CtBP-E1A inh – inhibitors of CtBP/E1A interaction; AID 651724; activity change, % (concentration not given with the values); AlphaScreen GST-E1A/His-CtBP binding, 1536-well; active compounds read low; 340,000 compounds, 0.49% hits; in the data active = activity change below about -65%; inconclusive = mostly about -30% to -63%
#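 In 5 uL wells, 23 nL compound meets equimolar GST-E1A and His-CtBP (5X stock 125 nM each) for 2 h, 37 °C. Beads (5X, 50 ug/mL) then 1 h, 37 °C, dark.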
# DT40 TDP1 CPT – DT40-hTDP1 cell growth loss with CPT; chicken DT40 Tdp1-/-;hTDP1 cells + 20 nM CPT, ATP luminescence, 48 h; Potency, µM (top dose mostly 46.2 µM), inactives show at the highest dose activity change, negative = growth inhibition, usual class: inhibitors; 420,000 compounds, 12% hits; also: potency is read from the fitted curve at half-maximal effect; nearly all actives have a fitted effect of over 55% in size
#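 Chicken DT40 Tdp1-/- cells complemented with human TDP1, 400 cells/well, exposed to compounds plus 20 nM camptothecin for at least 48 h at 37 C; viability read as ATP content by CellTiter-Glo luminescence.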
# Six1-Eya2 blk – inhibitors of human Six1/Eya2 interaction. Q15475+O00167. AlphaScreen GST-Six1/His-Eya2 binding, biochemical; active compounds read low. activity change, % (no concentration beside the values). 360,000 compounds, 0.56% hits; in the data active = activity change below about -65%; inconclusive = mostly about -30% to -63%
#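 AlphaScreen luminescence read after one hour at 37 °C in darkness. Pin-transferred compounds met GST-Six1 and His-Eya2 protein (5X stock 250 nM/500 nM) plus glutathione donor and Ni-chelate acceptor beads (5X, 50 ug/mL).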
# TDP1 cell noCPT – qHTS for Inhibitors of human tyrosyl-DNA phosphodiesterase 1 (TDP1): qHTS in cells in absence of CPT | DT40 Tdp1-/- hTDP1 cells, no CPT, ATP luminescence, 48 h | Potency, µM (top dose mostly 46.2 µM), for inactives: top-dose activity change, negative = growth inhibition, most hits filed as inhibitors | 420,000 compounds, 15% hits | AID 686978, 2013; also: potency is read from the fitted curve at half-maximal effect; nearly all actives have a fitted effect of over 55% in size
#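 A cellular qHTS used chicken DT40 cells lacking endogenous Tdp1 but carrying stably transfected human TDP1. Compounds were applied without camptothecin, and cell growth kinetics were judged by ATP-dependent luminescence after ≥48 hr.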
# The depositor's hits bear a star; i = inactive; ? = inconclusive; · = no result given; [ ] = another dose, or the depositor's remark. This is a sample that favours compounds with a hit; in the whole collection about 18% have one here. Unless noted, calls follow the shape of the dose curve; as a rule, active = well fitted curve in the direction sought with a large enough effect; inconclusive = small, poorly fitted or top-dose-only effect, or another doubt; inactive = no such curve, though single readings can be large; an effect the other way counts as inactive or inconclusive. % is scaled to controls: 0 for no effect and ±100 for the full control effect.
SMILES,TDP1 block,IL-1B inflam inh,CtBP-E1A inh,DT40 TDP1 CPT,Six1-Eya2 blk,TDP1 cell noCPT
CCc1nc2c(OCc3ccc(F)cc3)cccn2c1N(C)C(=O)C(C)C,·,2,-4,-25%,3,?
COc1cc(OC)cc(C(=O)NC(=S)NNC(=O)[C@H]2C[C@@H]2c2ccccc2)c1,11%,43,?,?,-5,18µM*
O=C(CNC(=S)N(CCCN1CCOCC1)Cc1cccs1)NC1CCCCC1,0%,7,1,-11%,0,-6%
CCOc1ccc(-n2c(C)cc(C(=O)CCl)c2C)cc1,3%,-99*,3,2.9µM*,-5,4.6µM*
COc1cc(C(=O)NCCNc2nc3c(C)c(C)ccc3cc2C#N)cc(OC)c1OC,·,-24,-12,-2%,7,-15%
Cc1noc(C)c1S(=O)(=O)N1CCN(S(=O)(=O)c2ccccc2C#N)CC1,·,5,3,4%,2,-9%
Cn1c(=O)c2cc(NC(=O)NCc3ccc(F)cc3)ccc2n1Cc1cccc(C(F)(F)F)c1,·,-1,0,21µM*,0,15µM*
CCCCOc1ccc(CSCCNC(=S)Nc2ccccc2)cc1,3%,-5,9,18µM*,-6,?
O=C1CNC(=S)N1CCCn1ccnc1,-2%,23,2,4%,3,-19%
O=C(O)c1ccccc1NC(c1ccccc1)c1ccc2cccnc2c1O (configuration not stated),·,27,-20,15µM*,-84*,?
Brc1ccc(-c2cn3ccccc3n2)s1,-1%,4,0,7.3µM*,14,23µM*
O[C@@H]1C[C@H](c2ccccc2)N(CC2CCCCC2)C[C@H]1n1cc(C2CC2)nn1,·,5,-6,-4%,6,?
CC1CC(N(C(=O)c2ccco2)c2ccccc2)c2ccccc2N1 (configuration not stated),2%,0,-10,?,-21,15µM*
COc1ccc(N(CC(=O)N/N=C/c2ccc(N(C)C)cc2)S(=O)(=O)c2ccccc2)cc1,·,-10,-29,-22%,-28,6%
O=C(Nc1ccccc1Cl)c1ccc2c(c1)N(Cc1ccc(F)cc1)C(=O)CS2=O (configuration not stated),5%,-6,-2,16µM*,1,?
CN(CCOc1ccc(Cl)cc1)C(=O)c1cccc(S(=O)(=O)N2CCN(c3ccc(F)cc3)CC2)c1,·,-3,-5,7.3µM*,-6,5.2µM*
CCc1ccc(C2=NN(C(=O)CCC(=O)O)C(c3cccs3)C2)cc1 (configuration not stated),·,10,-4,-20%,14,9%
CCN(CC)CCNC(=O)c1ccc(NC(=O)c2ccc(COc3ccccc3)cc2)cc1,5%,-20,0,23µM*,3,-5%
COc1ccc(CNc2nc(-c3ccc(C(=O)N(C)C)cc3)nc3ccccc23)c(OC)c1,-13%,·,·,?,·,?
O=C(CN1CCN(S(=O)(=O)c2ccccc2)CC1)Nc1cccc(C(F)(F)F)c1,3%,-25,3,16µM*,0,?
O=C(NC(=S)Nc1ccc(CN2CCOCC2)cc1)c1cccc(F)c1,5%,-11,-18,?,-17,?
COc1ccc(/C=C(/NC(=O)c2ccccc2)c2nc3ccccc3[nH]2)cc1OC,2%,33,2,?,2,?
COc1ccc(CNC(=O)CSc2nnnn2-c2ccccc2)cc1,-2%,2,10,-2%,1,-9%
CC1=NN(c2ccc(C(F)(F)F)cn2)C(=O)C1,8%,-1,?,23µM*,-68*,?
Cc1ccc(C2CC(=O)Oc3c(C(C)C)ccc(C)c32)cc1 (configuration not stated),-8%,·,·,·,·,·
SMILES,TDP1 block,IL-1B inflam inh,CtBP-E1A inh,DT40 TDP1 CPT,Six1-Eya2 blk,TDP1 cell noCPT
Cn1ncc2c(N3CCN(c4ccccc4Cl)CC3)ncnc21,5%,·,·,?,·,21µM*
C=CC[C@@H](CC(=O)N[C@H](CO)Cc1ccccc1)C(=O)N[C@H](COC(=O)[C@@H](CC=C)Cc1ccc(F)cc1)C(C)(C)C,1%,?,0,?,7,?
COc1ccc(/C=C/c2ccc3cccc(O)c3n2)cc1Br,·,10,·,5.8µM*,2,5.2µM*
CCOC(=O)N1CCN(C(=O)CN(C)S(=O)(=O)c2ccc3c(c2)C(C)(C)C(=O)N3C)CC1,-3%,6,-1,1%,3,-3%
OCCN(CCO)c1cc2c3ccccc3ccc2c2ccccc12,·,-65*,4,?,2,16µM*
CCN1C(=O)[C@H]2[C@@H](c3ccc(C)cc3)N3C(=O)N(c4ccc(C)cc4)C(=O)[C@@]3(Cc3ccccc3)[C@H]2C1=O,·,-10,-2,?,-5,?
COc1ccc(C(=O)Nc2c(-c3ccccc3)nc3ccccn23)c(OC)c1,·,-5,-1,?,-12,?
O=C(NCC1OCCCN1S(=O)(=O)c1cc(F)ccc1F)C(=O)NC1CCCCCC1 (configuration not stated),4%,-1,·,-20%,10,-20%
O=C(c1cc(F)cc(F)c1)N1CCC(c2nc(-c3ccc(S(=O)(=O)N4CCCC4)cc3)no2)CC1,-5%,·,·,?,·,?
CCOC(=O)c1[nH]c(C)c(C(=O)Nc2ccc(C)cc2C)c1C,7%,-8,1,2.3µM*,-5,1.3µM*
O=S1(=O)CC(N2CCCC2)CN1Cc1cn(Cc2cccc(C(F)(F)F)c2)nn1 (configuration not stated),·,-16,8,-2%,0,-16%
O=c1[nH]c(-c2ccc(Cl)cc2)cs1,5%,-55*,-11,?,5,-24%
Cc1nn2c(NCCCn3ccnc3)cc(C(C)C)nc2c1-c1ccccc1,10%,·,-10,?,-16,?
COc1ccc(/C=N/NC(=O)c2cccnc2)cc1Cn1nc([N+](=O)[O-])c(Br)c1C,3%,·,·,·,·,·
Cc1nn(-c2ccc(F)cc2)c(Cl)c1C(=O)OC(C)C(=O)N(C)C1CCCCC1 (configuration not stated),-1%,-21,·,?,-4,12µM*
Cn1c(=O)c2cc(NC(=S)NC3CCCCC3)ccc2n1Cc1ccc(Cl)cc1,·,-57*,-23,?,-16,23µM*
O=C(NCc1ccc(F)cc1)c1cc(S(=O)(=O)N2CCOCC2)ccc1F,2%,-6,1,-2%,2,-23%
CCOC(=O)C1CCN(C(=O)CCc2c(C)nc3ncnn3c2C)CC1,7%,19,-2,-4%,6,-8%
CC(C)Oc1ccc(C(=O)NC(=S)Nc2ccc(CN3CCOCC3)cc2)cc1,1%,-27,6,?,-4,18µM*
